A selection: hits, their analogues and other compounds. The true share with any hit is near 7.3%.
NPC1 promoter act: NPC1 promoter activation. Huh7 NPC1 promoter luciferase reporter, 24 h. Potency, µM (doses to about 9.22 µM), hits mostly activators. actives 2.4% (n = 320,000); note: nearly all actives have a fitted effect of over 60% in size
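Compounds in DMSO were transferred onto Huh7 NPC1-luciferase reporter cells pre-incubated 2 h; after 24 h at 37 °C, Amplite reagent was dispensed and luminescence recorded 10 min later.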
Rab9 promoter act: Rab9 promoter activation; Huh7 Rab9 promoter-luciferase reporter, luminescence, 24 h; AID 485297; actives 2.8% (n = 320,000); Potency, µM (highest dose often 9.22 µM), hits mostly activators; note: nearly all actives have a fitted effect of over 60% in size
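Quantitative HTS format; Huh7 Rab9-luciferase reporter cells (1500/well) receive compound 2 h post-plating, incubate 24 h at 37 °C, then get luciferase reagent for 10 min before luminescence reading.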
ELG1 genotox: inducers of genotoxicity in HEK293T ELG1-luciferase cells; actives 1.3% (n = 330,000); AID 504466; HEK293T ELG1-luciferase reporter, luminescence, 16 h; Potency, µM (series often up to 46 µM), hits mostly activators; note: nearly all actives have a fitted effect of over 60% in size
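Step 1: seed 2,000 HEK293T ELG1-luciferase cells per well. Step 2: add compound or DMSO, incubate 16 hr at 37 °C. Step 3: ONE-Glo, 30 min at room temperature, read luminescence.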
SMN2 splice enh: enhancers of SMN2 splice variant expression; HEK293 SMN2-luciferase splicing reporter, luminescence, 30-36 h; Potency, µM (top dose mostly 46.1 µM), usual class: activators; actives 2.8% (n = 210,000); note: nearly all actives have a fitted effect of over 55% in size
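HEK293 cells carry an SMN2 minigene-luciferase reporter in which exon 7 inclusion puts luciferase in frame. Cells were seeded at 2000 cells/well, attached for 10-12 hours, then exposed to compounds for 30-36 hours at 37C before ONE-Glo luminescence.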
FLuc modulator: inhibits or activates purified firefly luciferase, miR-21 counter-screen; P08659; purified FLuc, Km substrates, luminescence inhibition; Potency, µM (top dose mostly 57.5 µM), usual class: inhibitors; actives 6.9% (n = 360,000); note: nearly all actives have a fitted effect of over 55% in size
Target sequence (P08659 whole entry, looked up): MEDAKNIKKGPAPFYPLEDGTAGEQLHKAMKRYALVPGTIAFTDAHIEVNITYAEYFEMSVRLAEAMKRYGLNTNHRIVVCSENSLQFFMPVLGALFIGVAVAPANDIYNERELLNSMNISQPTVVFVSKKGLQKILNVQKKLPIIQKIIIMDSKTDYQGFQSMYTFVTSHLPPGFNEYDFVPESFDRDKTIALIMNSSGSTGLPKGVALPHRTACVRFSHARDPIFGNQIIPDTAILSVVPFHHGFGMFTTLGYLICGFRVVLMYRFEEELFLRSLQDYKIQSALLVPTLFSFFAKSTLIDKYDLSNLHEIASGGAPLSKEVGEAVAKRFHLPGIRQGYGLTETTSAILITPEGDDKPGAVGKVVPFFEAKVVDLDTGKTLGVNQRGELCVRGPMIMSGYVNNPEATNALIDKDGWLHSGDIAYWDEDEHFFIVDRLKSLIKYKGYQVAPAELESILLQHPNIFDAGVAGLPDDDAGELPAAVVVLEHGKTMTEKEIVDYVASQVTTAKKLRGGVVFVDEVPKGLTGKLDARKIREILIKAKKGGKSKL
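Purified P. pyralis luciferase (10nM final) with 10uM D-luciferin and 10uM ATP (Km levels) in 50mM Tris acetate pH 7.5, 10mM Mg acetate, 0.01% Tween-20, 0.05% BSA; qHTS 6-point titration, ~60 µM downward; luminescence read.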
Luc counter: counter-screen: inhibitors of Kinase-Glo firefly luciferase; Q27757; Potency, µM (doses to about 38.3 µM), hits mostly inhibitors; Kinase-Glo luciferase, ATP luminescence, 8 min; actives 0.28% (n = 200,000); note: nearly all actives have a fitted effect of over 60% in size
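Inhibition of Kinase-Glo luciferase light generation was assessed at 10 uM ATP in pH 7.2 imidazole buffer, with luminescence measured after eight minutes at ambient temperature.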
Hits are given with their value; [ ] = another dose, or the depositor's remark. Calls come from the whole dose curve; as a rule, active = well fitted curve in the direction sought with a large enough effect; inconclusive = small, poorly fitted or top-dose-only effect, or another doubt; inactive = no such curve, though single readings can be large; an effect the other way counts as inactive or inconclusive.

What do the screens show for `O=C(Cc1ccc(Cl)cc1)Nc1nnc2n1CCS2`?
FLuc modulator: inactive

What do the screens show for `Cc1ccc(NC(=O)C2=NNC(=O)CC2)cc1F`?
NPC1 promoter act: inconclusive; Rab9 promoter act: inconclusive; ELG1 genotox: inactive; FLuc modulator: inconclusive

What do the screens show for `C=CCSc1nnc(CNC(=O)c2ccccc2C)n1C(C)C`?
NPC1 promoter act: inactive; Rab9 promoter act: inactive; ELG1 genotox: inactive; SMN2 splice enh: inactive; FLuc modulator: inactive; Luc counter: inactive

Results for Cc1ccc(NC(=O)c2ccc(OCc3c(C)noc3C)cc2)cc1 ?
NPC1 promoter act: inactive; Rab9 promoter act: inactive; ELG1 genotox: inactive; FLuc modulator: inactive

Results for OCC1(CCc2ccccc2)CCN(Cc2ccccc2Cl)CC1 ?
NPC1 promoter act: inactive; Rab9 promoter act: inactive; ELG1 genotox: inactive; FLuc modulator: inactive; Luc counter: inactive

How did O=C(Nc1sc2c(c1C(=O)O)CCC2)c1ccccc1Cl do in these assays?
NPC1 promoter act: inactive; Rab9 promoter act: inactive; ELG1 genotox: inactive; FLuc modulator: inconclusive

What do the screens show for `Nc1nnc(-c2ccc(Cl)cc2)s1`?
NPC1 promoter act: inactive; Rab9 promoter act: inactive; ELG1 genotox: inconclusive; SMN2 splice enh: inactive; FLuc modulator: inconclusive; Luc counter: inactive

Results for Cc1ccc(-c2cc(C(=O)NCc3cccs3)no2)cc1 ?
NPC1 promoter act: inconclusive; Rab9 promoter act: 2µM; ELG1 genotox: inconclusive; SMN2 splice enh: inactive; FLuc modulator: inactive; Luc counter: inactive

Results for O=C(CSc1ccsc1[N+](=O)[O-])NCc1ccccc1 ?
NPC1 promoter act: inactive; Rab9 promoter act: inconclusive; ELG1 genotox: inactive; SMN2 splice enh: inactive; FLuc modulator: inconclusive; Luc counter: inactive

Results for C(=N\Nc1nc(-c2cccnc2)nc2ccccc12)/c1ccccc1 ?
NPC1 promoter act: inactive; Rab9 promoter act: inactive; ELG1 genotox: inactive; FLuc modulator: 1.3µM

What do the screens show for `C(=N\Nc1ncnc2sc3c(c12)CCC3)/c1cccs1`?
NPC1 promoter act: inactive; Rab9 promoter act: inactive; ELG1 genotox: inactive; SMN2 splice enh: inactive; FLuc modulator: inactive; Luc counter: inactive

What do the screens show for `O=C(/C=C/c1ccccc1)NC1CCSC1=O` (stereo not drawn)?
NPC1 promoter act: inactive; Rab9 promoter act: inactive; ELG1 genotox: inactive; SMN2 splice enh: 15.8µM; FLuc modulator: inconclusive; Luc counter: inactive

Results for COc1ccc(/C=C/C(=O)c2ccccc2)c(OC)c1 ?
NPC1 promoter act: 3.2µM; Rab9 promoter act: 1.8µM; ELG1 genotox: inconclusive; SMN2 splice enh: inconclusive; FLuc modulator: 2.4µM; Luc counter: inactive

What do the screens show for `O=[N+]([O-])c1cccc(/C=N\Nc2ccc3ccccc3n2)c1O`?
SMN2 splice enh: inactive[9.22 µM]; Luc counter: inactive[7.66 µM]

How did COC(=O)c1ccc(COC(=O)c2ccc(N(C)C)cc2)cc1 do in these assays?
NPC1 promoter act: inconclusive; Rab9 promoter act: inactive; ELG1 genotox: inactive; SMN2 splice enh: 7.1µM; FLuc modulator: inactive; Luc counter: inactive

What do the screens show for `NNc1ccc(Cc2ccc(Cl)cc2Cl)nn1`?
NPC1 promoter act: inactive; Rab9 promoter act: inactive; ELG1 genotox: inactive; SMN2 splice enh: inactive; FLuc modulator: inactive; Luc counter: inactive

Results for CCOc1cc(NC(=S)NCC2CCCO2)c(OCC)cc1NC(=O)c1ccc(C)cc1 (stereo not drawn) ?
NPC1 promoter act: inactive; Rab9 promoter act: inactive; ELG1 genotox: inactive; SMN2 splice enh: inactive; FLuc modulator: inactive; Luc counter: inactive

How did CCc1ccc(-c2nc(SCC(=O)c3c(N)n(C4CC4)c(=O)[nH]c3=O)n[nH]2)cc1 do in these assays?
NPC1 promoter act: inactive; Rab9 promoter act: inactive; ELG1 genotox: inactive; FLuc modulator: 2.1µM

Results for N/C(=N\c1nc2ccccc2o1)NC(=O)c1ccccc1F ?
NPC1 promoter act: 1.6µM; Rab9 promoter act: 2.5µM; ELG1 genotox: inconclusive; SMN2 splice enh: inconclusive; FLuc modulator: 8.5µM; Luc counter: inactive

Results for CC1(C)CC(=O)c2c(O)cc(OCc3ccc([N+](=O)[O-])cc3)cc2O1 ?
NPC1 promoter act: 2.51µM; Rab9 promoter act: 3.55µM; ELG1 genotox: inconclusive; SMN2 splice enh: inactive; FLuc modulator: 4.78µM; Luc counter: inactive

Results for COC(=O)c1sc(NC(=O)COc2ccccc2C)nc1C ?
NPC1 promoter act: inactive; Rab9 promoter act: inconclusive; ELG1 genotox: inconclusive; SMN2 splice enh: inactive; FLuc modulator: inconclusive; Luc counter: inactive

How did CCCCC(=O)Nc1ccc2c(c1)oc1ccccc12 do in these assays?
NPC1 promoter act: inconclusive; Rab9 promoter act: 3.55µM; ELG1 genotox: inconclusive; SMN2 splice enh: 14.1µM; FLuc modulator: 8.49µM; Luc counter: inactive

How did CCCc1cc(C(=O)N(C2CCCCC2)C2CCCCC2)no1 do in these assays?
NPC1 promoter act: inactive; Rab9 promoter act: inactive; ELG1 genotox: inactive; SMN2 splice enh: inactive; FLuc modulator: inactive; Luc counter: inactive

What do the screens show for `CN(C)S(=O)(=O)Oc1cccc(C(=O)Nc2cccc(Cl)c2)c1`?
NPC1 promoter act: inconclusive; Rab9 promoter act: inconclusive; ELG1 genotox: inactive; SMN2 splice enh: inconclusive; FLuc modulator: 13.5µM; Luc counter: inactive

Results for O=C(CCC(=O)Nc1ccccc1)N/N=C/c1ccco1 ?
NPC1 promoter act: inactive; Rab9 promoter act: inactive; ELG1 genotox: inactive; SMN2 splice enh: inactive; FLuc modulator: inactive; Luc counter: inactive

Results for Cc1ccc(NC(=O)c2cccc(C(=O)Nc3ccc(C)cc3C(=O)O)c2)c(C(=O)O)c1 ?
NPC1 promoter act: inactive; Rab9 promoter act: inactive[1.84 µM]; ELG1 genotox: inactive; FLuc modulator: 27µM

How did CC(=O)Nc1ccc2nc(NC(=O)c3ccc([N+](=O)[O-])s3)sc2c1 do in these assays?
NPC1 promoter act: inactive; Rab9 promoter act: inconclusive; ELG1 genotox: inactive; FLuc modulator: 5.4µM

How did Cc1ccc(C(=O)O/N=C(\N)Cc2cccs2)c(Cl)c1 do in these assays?
NPC1 promoter act: 1.6µM; Rab9 promoter act: 2µM; ELG1 genotox: 2.1µM; FLuc modulator: 1.2µM

What do the screens show for `Cn1c(=O)c(=O)n(C)c2cc(S(=O)(=O)Nc3ccc(OC(F)(F)F)cc3)ccc21`?
NPC1 promoter act: inactive; Rab9 promoter act: inactive; ELG1 genotox: inactive; SMN2 splice enh: inactive; FLuc modulator: inactive; Luc counter: inactive

Results for CN(C)/C=C/C(=O)c1ccc(Oc2ccccc2)cc1 ?
NPC1 promoter act: inconclusive; Rab9 promoter act: 1.41µM; ELG1 genotox: 4.11µM; SMN2 splice enh: 12.6µM; FLuc modulator: 4.26µM; Luc counter: inactive

Screening data deposited in PubChem by National Center for Advancing Translational Sciences (NCATS).
